The values below come from the supplement of paper PMC12494721.

Structures can show the parent of a compound that is named as a salt.

The subject of this assay is Escherichia coli IAI1. As to the kind of experiment: fold change of Cadaverine concentration vs plate DMSO controls (fold change (ratio)); higher = more amine produced, active = hit call of the paper (significant change in both replicates, either direction). As to conditions: incubation time: 27 h, anaerobic, 37 °C. An outline of the steps: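 Extracts of whole anaerobic mGAM cultures were analysed for amines by LC–triple-quadrupole MS with dynamic MRM and external calibration curves, with drift corrected within batch. Four gut strains were grown at 37 °C for 27 h in 80 µL wells with compounds at 20 µM final, sweeteners at 50 µM final. Each value expresses fold change over plate DMSO controls. The average of 2 biological replicates is shown.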
For the molecule `CCCSS/C(CCO)=C(/C)N(C=O)Cc1cnc(C)nc1N` [Prosultiamine] (20 µM), the “fold change of Cadaverine concentration” value is 0.958 (inactive).

As for `CN(C)CCOC(c1ccccc1)c1ccccc1.Cn1c(=O)c2[nH]c(Cl)nc2n(C)c1=O` [Dimenhydrinate] (20 µM), the “fold change of Cadaverine concentration” value is 0.985 (inactive).

On to `CCCCCCCN(CC)CCCC(O)c1ccc(NS(C)(=O)=O)cc1` (centres undefined) [Ibutilide fumarate] (20 µM), for which the “fold change of Cadaverine concentration” value was 1.02 (inactive).

On to `Cc1cccc(Nc2ccncc2S(=O)(=O)NC(=O)NC(C)C)c1` [Torsemide] (20 µM), for which the “fold change of Cadaverine concentration” value is 0.976 (inactive).

Consider `C=C1c2cccc(O)c2C(O)=C2C(=O)[C@]3(O)C(O)=C(C(N)=O)C(=O)[C@@H](N(C)C)[C@@H]3[C@@H](O)[C@H]12` [Methacycline hydrochloride] (20 µM), for which the “fold change of Cadaverine concentration” value is 0.294 (active).

Take `O=C(O)CNC(=O)C(CS)Cc1ccccc1` (centres undefined) [Thiorphan] (20 µM): the “fold change of Cadaverine concentration” value was 0.956 (inactive).

Consider `CCn1cc(C(=O)O)c(=O)c2cc(F)c(N3CCNCC3)nc21` [Enoxacin] (20 µM), for which the “fold change of Cadaverine concentration” value is 0.269 (active).

Consider `Cc1ccc(-c2ncc(Cl)cc2-c2ccc(S(C)(=O)=O)cc2)cn1` [Etoricoxib] (20 µM), for which the “fold change of Cadaverine concentration” value was 0.905 (inactive).

As for `CNC(=O)OCc1cccc(COC(=O)NC)n1` [Pyricarbate] (20 µM), the “fold change of Cadaverine concentration” value was 1.05 (inactive).

Consider `N#Cc1cc(NC(=O)C(=O)O)c(Cl)c(NC(=O)C(=O)O)c1` [Lodoxamide] (20 µM), for which the “fold change of Cadaverine concentration” value was 0.977 (inactive).

In the case of `CNC1(C)C2CCC(C2)C1(C)C` (centres undefined) [Mecamylamine hydrochloride] (20 µM), the “fold change of Cadaverine concentration” value was 0.968 (inactive).

Consider `CCOC(=O)[C@H](CCc1ccccc1)N[C@@H](C)C(=O)N(CC(=O)O)C1Cc2ccccc2C1` [Delapril Hydrochloride] (20 µM), for which the “fold change of Cadaverine concentration” value is 1.01 (inactive).

In the case of `CN1[C@@H]2CC[C@H]1C[C@@H](OC(c1ccccc1)c1ccccc1)C2` [Benztropine mesylate] (20 µM), the “fold change of Cadaverine concentration” value was 1.05 (inactive).

In the case of `C[N+]1(CCCCC[N+]2(C)CCCC2)CCCC1` [Pentolinium bitartrate] (20 µM), the “fold change of Cadaverine concentration” value is 0.966 (inactive).

Take `CC(=O)Oc1cc(C(F)(F)F)ccc1C(=O)O` [Triflusal] (20 µM): the “fold change of Cadaverine concentration” value was 0.988 (inactive).

Turning to `COc1ccc2cc(CCC(C)=O)ccc2c1` [Nabumetone] (20 µM), the “fold change of Cadaverine concentration” value was 1.09 (inactive).

For `CN1C(=O)CC(c2ccccc2)C1=O` (centres undefined) [Phensuximide] (20 µM), the “fold change of Cadaverine concentration” value is 1.01 (inactive).

For the molecule `CC(N)CCCC(C)(C)O` (centres undefined) [Heptaminol hydrochloride] (20 µM), the “fold change of Cadaverine concentration” value is 1.04 (inactive).

As for `CN(C)CCOC(c1ccc(Cl)cc1)c1ccccn1` (centres undefined) [Carbinoxamine maleate salt] (20 µM), the “fold change of Cadaverine concentration” value is 0.974 (inactive).

Turning to `C=CCN1CCCC1CNC(=O)c1cc2nn[nH]c2cc1OC` (centres undefined) [Alizapride hydrochloride] (20 µM), the “fold change of Cadaverine concentration” value was 0.998 (inactive).

On to `CC1(C)O[C@@H]2C[C@H]3[C@@H]4C[C@H](F)C5=CC(=O)C=C[C@]5(C)[C@H]4[C@@H](O)C[C@]3(C)[C@]2(C(=O)CO)O1` [Flunisolide] (20 µM), for which the “fold change of Cadaverine concentration” value is 1.07 (inactive).

On to `C=CC(N)CCC(=O)O` (centres undefined) [Vigabatrin hydrochloride] (20 µM), for which the “fold change of Cadaverine concentration” value was 0.978 (inactive).

Consider `CC(N)C12CC3CC(CC(C3)C1)C2` (centres undefined) [Rimantadine hydrochloride] (20 µM), for which the “fold change of Cadaverine concentration” value was 1.01 (inactive).

With `O=C(O)c1cc(-c2ccc(F)cc2F)ccc1O` [Diflunisal] (20 µM), the “fold change of Cadaverine concentration” value was 1.02 (inactive).

In the case of `OC[C@H]1O[C@@H](O[C@@H]2[C@@H](CO)OC(O)(CO)[C@H]2O)[C@H](O)[C@@H](O)[C@H]1O` (mixture of isomers) [Lactulose] (50 µM), the “fold change of Cadaverine concentration” value is 1.05 (inactive).

Take `COc1ccc2c3c1O[C@H]1C[C@@H](O)C=C[C@@]31CCN(C)C2` [Galanthamine hydrobromide] (20 µM): the “fold change of Cadaverine concentration” value is 0.979 (inactive).

As for `O=C(CCNNC(=O)c1ccncc1)NCc1ccccc1` [Nialamide] (20 µM), the “fold change of Cadaverine concentration” value was 1.03 (inactive).

For the molecule `CC(C)OC(=O)C(C)(C)Oc1ccc(C(=O)c2ccc(Cl)cc2)cc1` [Fenofibrate] (20 µM), the “fold change of Cadaverine concentration” value was 1.03 (inactive).

On to `Cc1ccc2c(c1)c1c3n2CCNC3CCC1` (centres undefined) [Pirlindole mesylate] (20 µM), for which the “fold change of Cadaverine concentration” value is 1.01 (inactive).

For the molecule `CC[N+](C)(C)Cc1ccccc1Br` [Bretylium tosylate] (20 µM), the “fold change of Cadaverine concentration” value was 0.937 (inactive).

For the molecule `COC(=O)[C@H](Cc1ccccc1)NC(=O)[C@H](CC(=O)O)NCCCc1ccc(OC)c(O)c1` [Advantame] (50 µM), the “fold change of Cadaverine concentration” value was 1.04 (inactive).

Turning to `O=C(c1cc(O)c(O)c(O)c1)c1ccc(O)c(O)c1O` [Exifone] (20 µM), the “fold change of Cadaverine concentration” value was 0.991 (inactive).

Turning to `COc1cc(N)cn[n+]1-c1ccccc1` [Amezinium metilsulfate] (20 µM), the “fold change of Cadaverine concentration” value was 1.02 (inactive).

In the case of `CN[C@@H]1[C@@H](O[C@H]2O[C@H](CO)[C@@H](N)[C@H](O)[C@H]2O)OC2C[C@@H](N)[C@@H](O[C@H]3[C@H](O)[C@@H](O)[C@H](N)C[C@@H]3N)OC2[C@@H]1O` (some centres undefined) [Apramycin] (20 µM), the “fold change of Cadaverine concentration” value was 1 (inactive).

For the molecule `COc1ccc2[nH]c([S+]([O-])Cc3ncc(C)c(OC)c3C)nc2n1` (centres undefined) [Tenatoprazole] (20 µM), the “fold change of Cadaverine concentration” value was 0.977 (inactive).

For the molecule `CCCCC(=O)O[C@H]1CC[C@H]2[C@@H]3CCc4cc(O)ccc4[C@H]3CC[C@]12C` [Estradiol Valerate] (20 µM), the “fold change of Cadaverine concentration” value was 0.926 (inactive).

Turning to `O=C(O)CCc1nc(-c2ccccc2)c(-c2ccccc2)o1` [Oxaprozin] (20 µM), the “fold change of Cadaverine concentration” value was 0.96 (inactive).

Turning to `CC(C)(C)NC[C@H](O)c1ccc(O)c(CO)c1` [Levalbuterol hydrochloride] (20 µM), the “fold change of Cadaverine concentration” value was 0.974 (inactive).

In the case of `COc1ccc(C(=O)c2ccc(C)cc2)c(O)c1` [Mexenone] (20 µM), the “fold change of Cadaverine concentration” value was 1.02 (inactive).
